Assay results as given in PubChem BioAssay (NCATS).
Inconclusive results are not listed. Active and inactive are the calls of the source. Unless noted, the call rests on the fitted dose curve; in most records, active means well fitted curve in the direction sought with a large enough effect; inconclusive means small, poorly fitted or top-dose-only effect, or another doubt; inactive means no such curve, though single readings can be large; an effect the other way counts as inactive or inconclusive.

Legend:
[1] = Cell Viability - HepG2 (AID 433; calls by dose curve;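 further: potency means the concentration at half of the fitted maximal effect; potency for ATP loss meaning cytotoxicity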); conditions: qHTS
Procedure, shortened: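 Cytotoxicity is scored as loss of intracellular ATP in HepG2 cells exposed to compounds for 40 h. Concentration-response curves, normalized to DMSO and 100 uM tamoxifen, give AC50 values.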

[2] = molecular target: Mitogen-activated protein kinase 10 (Mus musculus) (UniProt Q61831); test: JNK3 AlphaScreen Assay (AID 530; active means well fitted curve in either direction with a large enough effect, not every such curve was filed as active;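 further: kinase came from lysate of stimulated human HepG2 cells; signal reports phosphorylation of biotinylated GST-cJun 1-79 at Ser73 with 10 µM ATP; on the % scale 0 is the no-effect control and ±100 the full control effect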); conditions: JNK3 lysate, c-Jun phosphorylation; series mostly up to 57.1 µM
Procedure, shortened: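 HepG2 lysate (IL-1b/TNFa pre-activated) + biotin-GST-cJun 1-79 + anti-pSer73 cJun; cpd titration, 15 min RT; ATP 10 uM start; Tris pH 7.6, MgCl2, DTT, vanadate; beads in EDTA buffer; AlphaScreen.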

[3] = Cell Viability - N2a (AID 540); conditions: N2a mouse neuroblastoma cell viability; activity change, negative = cytotoxicity: at 92.2 µM (top of the series);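 further: potency means the concentration at half of the fitted maximal effect; cells exposed to compound for 40 h at 37 °C; nearly all actives have a fitted effect of over 45% in size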
Procedure, shortened: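 In this qHTS cytotoxicity screen, ATP-dependent luciferase luminescence reports viable N2a cells after a 40 hr compound exposure in complete culture medium. Potencies are AC50 values from standard Hill equation fits.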

[4] = Cell Viability - H-4-II-E (AID 543); conditions: H-4-II-E rat hepatoma viability; series mostly up to 92.2 µM; further: potency means the concentration at half of the fitted maximal effect; nearly all actives have a fitted effect of over 35% in size
Procedure, shortened: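 AC50 from Hill-modelled qHTS concentration-response curves. H-4-II-E rat hepatoma cells in complete medium, 40 hr exposure at 37 °C, viability by CellTiter-Glo ATP luminescence.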

[5] = Cell Viability - Mesenchymal (AID 546); conditions: mesenchymal cells viability, qHTS; series mostly up to 91.7 µM;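 further: cells exposed to compound for 40 hours before reading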
Procedure, shortened: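 Human renal mesenchymal cells (glomerulus-derived), 1000 cells/well, 5 hr 37 °C pre-incubation; compound 40 hr, 37 °C; CellTiter-Glo, 20 min RT; luminescence; AC50 via Hill equation.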

[6] = Cellular Toxicity (caspase-3) HepG2 (AID 654); conditions: HepG2 caspase-3 activation, luminescence, 0% = DMSO only, 100% = tamoxifen; series mostly up to 92.2 µM;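 further: cells exposed to compound for 16 hours before reading; 0% = DMSO alone and 100% = caspase signal from 100 µM tamoxifen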
Procedure, shortened: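 Concentration-response AC50 values reflect caspase-3/7 induction in HepG2 cells after 16 hours of compound exposure, quantified by luminescence from liberated aminoluciferin and referenced to 100 uM tamoxifen as full stimulation.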

[7] = Cellular Toxicity (caspase-3) Jurkat (AID 655); conditions: Jurkat caspase-3 activation, luminescence; caspase-3 activation: at 92.2 µM (top of the series), DMSO = 0%, tamoxifen = 100%;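 further: cells exposed to compound for 16 h at 37 °C before reading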
Procedure, shortened: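 Caspase 3/7 activation is scored as increased luminescence in Jurkat cells cultured with compound for 16 hours in complete medium. AC50 values come from Hill fits of qHTS concentration-response data normalized to DMSO and 100 uM tamoxifen controls.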

[8] = Cellular Toxicity (caspase-3) HUV-EC-C (AID 656); conditions: HUV-EC-C cells, caspase-3 activation (apoptosis), vehicle = 0, 100 µM tamoxifen = 100%; series mostly up to 92.2 µM
Procedure, shortened: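 Read-out: luminescence proportional to caspase 3/7 activity, measured 20 min after adding Caspase-Glo 3/7 reagent. Cells (HUV-EC-C) had received compound for 16 hr at 37°C. Increases relative to DMSO and 100 uM tamoxifen gave concentration-response AC50 values.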

[9] = Cellular Toxicity (caspase-3) SHSY5Y (AID 657); conditions: SH-SY5Y caspase-3 activation, DMSO zero, 10 µM staurosporine = 100%; series mostly up to 91.7 µM
Procedure, shortened: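 Cells plated and incubated 5 h at 37 °C, dosed over a concentration range, incubated 16 h, then given Caspase-Glo 3/7 reagent for 1 h at room temperature before luminescence reading. Staurosporine (10 uM) defined full stimulation.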

[10] = Cellular Toxicity (caspase-3) BJ (AID 658); conditions: BJ fibroblasts, luminescence, normalized: DMSO 0%, staurosporine 100%; series mostly up to 91.7 µM
Procedure, shortened: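 qHTS, BJ fibroblasts, 1000 cells/well; 5 hr preincubation, 16 hr compound, 37 °C; Caspase-Glo 3/7 reagent, 1 hr RT; luminescence. DMSO = 0%, 10 uM staurosporine = 100%. Hill-equation AC50.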

[11] = Cellular Toxicity (caspase-3) MRC-5 (AID 659); conditions: MRC-5 cells, luminescence, normalized: DMSO 0%, 10 µM staurosporine 100%; series mostly up to 91.7 µM
Procedure, shortened: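 MRC-5 fibroblasts, 1500/well; 16 h cpd, 37 °C; Caspase-Glo 3/7, 1 h RT; lumi read. Norm: DMSO = 0%, 10 uM staurosporine = 100%. Hill-fit AC50 from qHTS conc-response.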

[12] = Cellular Toxicity (caspase-3) Mesangial (AID 660); conditions: mesangial cells, normalized: DMSO 0%, 100 µM tamoxifen 100%; series mostly up to 91.7 µM;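 further: cells exposed to compound for 16 h before the caspase read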
Procedure, shortened: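 AC50 values come from Hill-equation fits of caspase 3/7 activation, measured as Caspase-Glo luminescence in human glomerular mesangial cells exposed to compound for 16 h at 37 °C; 100% set by 100 uM tamoxifen.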

[13] = Cellular Toxicity (caspase-3) SK-N-SH (AID 661); conditions: SK-N-SH caspase-3 activation, qHTS; series mostly up to 91.7 µM
Procedure, shortened: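 Apoptosis readout in SK-N-SH neuroblastoma: Caspase-Glo 3/7 luminescence following 16 hr treatment in complete culture medium. Normalization used DMSO and 10 uM staurosporine controls.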

[14] = Cellular Toxicity (caspase-3) H-4-II-E (AID 663); conditions: H-4-II-E rat hepatoma; Potency: caspase-3 activation; series mostly up to 92.2 µM;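 further: cells exposed to compound for 16 hr before readout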
Procedure, shortened: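 H-4-II-E rat hepatoma, 1500 cells/well, 5 hr settle at 37 °C; compound 16 hr, 37 °C, complete medium; Caspase-Glo 3/7, 20 min RT; luminescence. DMSO = 0%, 100 uM tamoxifen = 100%; Hill-equation AC50.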

[15] = Cellular Toxicity (caspase-3) Hek293 (AID 664); conditions: HEK293 caspase-3 activation, DMSO = 0%, 100 µM tamoxifen = 100%; at 92.2 µM (top of the series);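 further: cells exposed to compound for 16 h at 37 °C before readout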
Procedure, shortened: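 Apoptosis readout: Caspase-Glo 3/7 signal in human HEK293 cells following 16-hour compound incubation. Responses scaled between DMSO baseline and 100 uM tamoxifen.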

[16] = Cellular Toxicity (caspase-3) N2a (AID 665); conditions: N2a cells, luminescence, normalized: DMSO 0%, 10 µM staurosporine 100%; series mostly up to 92.2 µM;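 further: compound exposure lasted 16 h at 37 °C before readout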
Procedure, shortened: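 Concentration-response qHTS: compound-induced caspase-3/7 luminescence in N2a cells (16 h, 37 °C), relative to DMSO and 10 uM staurosporine controls; AC50 obtained using the standard Hill equation.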

[17] = Cellular Toxicity (caspase-3) NIH 3T3 (AID 666); conditions: NIH 3T3 caspase-3 activation, apoptosis/toxicity; series mostly up to 92.2 µM;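 further: caspase signal read after 16 h compound exposure; 0% = DMSO basal and 100% = 100 µM tamoxifen stimulation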
Procedure, shortened: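 Activity: caspase-3/7 induction, NIH 3T3 cells, 16 hr treatment at 37°C, luminescent Caspase-Glo detection; AC50 via Hill equation.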

[18] = molecular target: Cytochrome P450 3A4 (Homo sapiens) (UniProt P08684); test: qHTS Assay for Activators of Cytochrome P450 3A4 (AID 885); conditions: recombinant CYP3A4, Luciferin-PPXE luminescence, 60 min; series mostly up to 57.1 µM; further: nearly all actives have a fitted effect of over 65% in size
Procedure, shortened: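 Human CYP3A4 dealkylates Luciferin-PPXE to luciferin, which luciferase detection converts to light. Substrate was at its KM (25uM), buffer 200mM KPO4, reaction 60 min at RT.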

[19] = Cell Viability - LYMP2-001 (AID 921); conditions: LYMP2-001 lymphoblastoid cell viability; series mostly up to 92.2 µM;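 further: cells exposed to compound for 24 h at 37 °C; 0% = DMSO only and full inhibition = tetraoctylammonium bromide control wells; nearly all actives have a fitted effect of over 70% in size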
Procedure, shortened: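 qHTS, 1536-well; lymphoblastoid cells, 24 hr compound, 37 C; ATP by CellTiter-Glo, 30 min RT; luminescence; Hill-fit AC50.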

[20] = MultiTox-Fluor Cytotoxicity Assay - LYMP1-001 - Dead Cells (AID 946); conditions: LYMP1-001 lymphoblastoid cells, dead-cell protease fluorescence; series mostly up to 92.2 µM;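 further: 0% = DMSO and 100% = tetraoctylammonium bromide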
Procedure, shortened: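 LYMP1-001 lymphoblastoid cells (2500/well) treated 16 h at 37 C. Dead-cell protease cleavage of bis-AAF-R110 read at Ex/Em 485/520. Normalized to DMSO and 15 uM tetraoctylammonium bromide; AC50 from Hill fits.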

[21] = MultiTox-Fluor Cytotoxicity Assay - LYMP1-001 - Live Cells (AID 947); conditions: LYMP1-001 lymphoblastoid cells, live-cell protease fluorescence viability; series mostly up to 92.2 µM;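 further: 0% = DMSO only and full inhibition = tetraoctylammonium bromide control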
[22] = Cell Viability - LYMP1-002 - Assay at 16 hr (AID 948); conditions: LYMP1-002 lymphoblastoid cell viability; series mostly up to 92.2 µM;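 further: 0% = DMSO alone and full effect = 92 µM tetraoctylammonium bromide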
Procedure, shortened: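 Acute cytotoxicity is scored as a concentration-dependent fall in intracellular ATP in a human lymphoblastoid line (LYMP1-002) after 16 hr compound exposure at 37 C, measured by luciferase luminescence.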

[23] = MultiTox-Fluor Cytotoxicity Assay - LYMP1-002 - Live Cells (AID 955); conditions: LYMP1-002 lymphoblastoid live-cell protease fluorescence viability; series mostly up to 46.1 µM; further: on the % scale 0 is the no-effect control and ±100 the full control effect
Procedure, shortened: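 In this qHTS viability format, lymphoblastoid cells (LYMP1-002, human) received compound for 16 hr at 37 C. Fluorogenic GF-AFC cleavage by viable cells was detected at 405/510 nm after 1 h at room temperature.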

[24] = MultiTox-Fluor Cytotoxicity Assay - LYMP1-002 - Dead Cells (AID 960); conditions: LYMP1-002 lymphoblastoid cells, dead-cell protease fluorescence; series mostly up to 46.1 µM;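 further: 0% = DMSO and 100% = tetraoctylammonium bromide; nearly all actives have a fitted effect of over 60% in size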
Procedure, shortened: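 Concentration-dependent increases in membrane-leaked protease activity are quantified in LYMP1-002 cells after 16 hr treatment; values are normalized against DMSO and tetraoctylammonium bromide (15 uM) controls and AC50 derived by Hill modeling.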

[25] = MultiTox-Fluor Cytotoxicity Assay - LYMP1-003 - Dead Cells (AID 961); conditions: LYMP1-003 lymphoblastoid cells, dead-cell protease fluorescence; series mostly up to 92.2 µM;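 further: 0% = DMSO and 100% = tetraoctylammonium bromide; nearly all actives have a fitted effect of over 70% in size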
Procedure, shortened: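 LYMP1-003 human lymphoblastoid cells (2500/well) exposed to compound 16 h at 37 C in complete medium; dead-cell protease read with bis-AAF-R110 fluorescence (Ex/Em 485/520) after 60 min at room temperature. Normalized to DMSO and 15 uM tetraoctylammonium bromide; AC50 from Hill fit.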

[26] = MultiTox-Fluor Cytotoxicity Assay - LYMP1-003 - Live Cells (AID 962); conditions: LYMP1-003 lymphoblastoid cells, MultiTox-Fluor live-cell protease fluorescence; series mostly up to 92.2 µM;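 further: 0% = DMSO only and full loss = 92 µM tetraoctylammonium bromide; cytotoxic hits lower the live-cell protease signal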
Procedure, shortened: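 Human lymphoblastoid line LYMP1-003 in complete culture medium, treated 16 hr with titrated compounds. Viable cells quantified via cell-permeant GF-AFC substrate fluorescence; AC50 derived by Hill fitting.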

Sequence of Cytochrome P450 3A4 (Homo sapiens) (P08684 whole entry, looked up): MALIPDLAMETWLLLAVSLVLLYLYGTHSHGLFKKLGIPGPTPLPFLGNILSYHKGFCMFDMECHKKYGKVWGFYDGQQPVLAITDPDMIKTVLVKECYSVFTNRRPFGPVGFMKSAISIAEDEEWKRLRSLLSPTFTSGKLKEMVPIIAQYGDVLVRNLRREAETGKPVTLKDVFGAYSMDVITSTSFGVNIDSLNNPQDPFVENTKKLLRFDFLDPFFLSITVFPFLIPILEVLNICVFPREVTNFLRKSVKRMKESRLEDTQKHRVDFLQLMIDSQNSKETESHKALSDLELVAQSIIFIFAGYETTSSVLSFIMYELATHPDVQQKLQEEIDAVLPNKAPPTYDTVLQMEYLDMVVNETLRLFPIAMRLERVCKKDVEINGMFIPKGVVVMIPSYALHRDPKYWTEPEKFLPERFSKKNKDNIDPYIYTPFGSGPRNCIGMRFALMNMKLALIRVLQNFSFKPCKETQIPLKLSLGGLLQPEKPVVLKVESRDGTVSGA

Oc1cc(Cl)c(Cl)c(Cl)c1
inactive: Potency [2] | Potency [5] | outcome [6] | caspase-3 activation [7] 14.2% | outcome [8] | outcome [9] | outcome [10] | outcome [11] | outcome [12] | Potency [13] | Potency [14] | caspase-3 activation [15] 11.5% | outcome [16] | Potency [17] | Potency [18] | Potency [19] | outcome [20] | outcome [21] | outcome [22] | outcome [23] | Potency [24] | Potency [25] | outcome [26]
active: Potency [1] 59.9 µM | Potency [3] 31.6 µM | Potency [4] 63.1 µM
